An excerpt weighted towards active compounds, which were near 1.3% of everything screened.
PREPL inh – PREPL enzyme inhibitors, primary screen, biochemical, fluorescence polarization. Prolyl endopeptidase-like (Homo sapiens), Q4J6C6. recombinant PREPL, fluorescence polarization activity-based probe. inhibition, % at 5.96 µM. 0.68% of 320,000 active
DNA FID counter – compounds displacing fluorescent DNA intercalator, primary screen, artefact control for HCV NS3 helicase inhibitor project, biochemical, FID fluorescence; inhibition, % at 7.9 µM; AID 1845, 2009; 0.17% of 290,000 active; DNA fluorescent intercalator displacement; in the data active means inhibition above about 37%;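 further: higher means more ethidium bromide displaced from hairpin DNA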
beta cell repl – inducers of MIN6 beta-cell proliferation, primary screen, ATP luminescence, uHTS. MIN6 cells proliferation, ATPlite luminescence, 48 h; cells starved in 0.2% serum; 100% = growth in 10% serum. proliferation, % at 10 µM. 0.29% of 330,000 active;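 active means compounds whose signal lies at least 3.5 SD above the mean of all wells on their plate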
RAD52 anneal inh – RAD52 DNA annealing inhibitors, primary screen, biochemical, FRET, single point, set 2; DNA repair protein RAD52 homolog (Homo sapiens), P43351; recombinant RAD52 DNA annealing, FRET fluorescence; inhibition, % at 18.7 µM; 0.46% of 360,000 active; AID 651710, 2012;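 active means every replicate showing at least 50% inhibition; inconclusive means mean inhibition at least 50% but not in every replicate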
Target sequence (P43351 whole entry, looked up): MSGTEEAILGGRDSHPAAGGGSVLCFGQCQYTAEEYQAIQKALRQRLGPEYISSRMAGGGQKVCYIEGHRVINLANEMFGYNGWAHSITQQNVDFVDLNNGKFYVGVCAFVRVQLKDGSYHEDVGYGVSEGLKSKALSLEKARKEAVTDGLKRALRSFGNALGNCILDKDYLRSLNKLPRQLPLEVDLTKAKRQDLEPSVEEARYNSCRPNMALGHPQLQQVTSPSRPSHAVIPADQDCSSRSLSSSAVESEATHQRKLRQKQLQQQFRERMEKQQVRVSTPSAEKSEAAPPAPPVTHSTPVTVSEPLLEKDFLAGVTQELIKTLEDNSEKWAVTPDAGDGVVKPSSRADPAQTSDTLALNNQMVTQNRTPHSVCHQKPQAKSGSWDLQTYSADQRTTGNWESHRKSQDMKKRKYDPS
UBC13 polyUb – UBC13 polyubiquitin chain formation inhibitors, primary screen, biochemical, TR-FRET, uHTS; inhibition, % at 20 µM; 0.47% of 330,000 active; AID 485273, 2010; in the data active means inhibition above about 45%, passing the limit was not always enough; inconclusive means no clear call, values can overlap the other calls
Target sequence (P61088 whole entry, looked up): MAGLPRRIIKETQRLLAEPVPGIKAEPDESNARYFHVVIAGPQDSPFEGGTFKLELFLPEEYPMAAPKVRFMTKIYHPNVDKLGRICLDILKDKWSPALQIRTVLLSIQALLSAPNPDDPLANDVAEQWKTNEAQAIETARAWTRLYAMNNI
RAD54 inh – inhibitors of human RAD54 branch migration, primary screen, biochemical, fluorescence, single point; RAD54 Holliday junction branch migration, FAM/BHQ fluorescence; inhibition, % at 10.4 µM; 0.14% of 360,000 active; AID 602329, 2012;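 active means mean normalized replicate activity at least 40 and at least half of replicates scoring 40 or more; inconclusive means only one of the two criteria met; inactive means mean below 40 and under half of replicates reaching 40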;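 further: inhibitors cause a drop in the FAM fluorescence signal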
PREPL confirm – human PREPL enzyme inhibitors, confirmation, biochemical, fluorescence polarization | 67% of 2,000 active | recombinant PREPL, fluorescence polarization activity probe | shares compounds with PREPL inh | inhibition, % at 5.96 µM | AID 2803, 2010
Casp3 UBC13 ctr – CASP3 inhibitor validation, counterassay for project on UBE2N polyubiquitination blockers, biochemical, one dose | inhibition, % at 20 µM | 4% of 1,400 active | AID 488856, 2010 | shares compounds with UBC13 polyUb | Recombinant caspase-3, Caspase-Glo 3/7 luminescence, 60 min;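 active means mean inhibition across replicates above about 26%, limit read from the data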
UBC13 conf – UBC13 polyubiquitination inhibitors, single-point retest, confirmation, biochemical, TR-FRET, single concentration; shares compounds with UBC13 polyUb; inhibition, % at 10 µM; 68% of 1,400 active; AID 488859, 2010; in the data active means inhibition above about 45%; inconclusive means no clear call, values can overlap the other calls
DNA binding – DNA binding of candidate compounds, dose response, artefact control for RAD54 inhibitor project, biochemical, fluorescence polarization, cherry-pick | 8% of 460 active | AC50, µM (highest dose often 35 µM) | Acridine orange-DNA displacement, 20 min | AID 651673, 2012 | shares compounds with RAD54 inh;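 active means signal drop giving an AC50 within twice the top valid tested concentration of each sample, actives reach about 35 µM in these data; inactive means activity opposite to expected, plus the rest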;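 further: polarization loss reports compound binding to salmon sperm DNA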
DNA binder FP – DNA-binding compounds via dye displacement, dose response, artefact control for RAD52 inhibitor project, biochemical, fluorescence polarization, cherry-pick | shares compounds with RAD52 anneal inh | Salmon sperm DNA/acridine orange FP displacement | AC50, µM | 8% of 1,000 active | AID 652128, 2013;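 active means fitted half-maximal concentration for signal loss at or below twice the highest dose tested, in every separate run, actives reach about 64 µM in these data; inconclusive means runs disagree, or flat partial signal loss, or poor fit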
Each line names hits and unclear results; the compound was inactive in the other large screens (follow-up assays come after a bar, where shown); ! = a repeat was not active. Unless noted, no stated cut-off is given here; in the data, active means inhibition above about 43%; inactive means the rest.

COc1ccc(NS(=O)(=O)c2ccc(C)c(NC(=O)CN3C(=O)NC4(CCCC4)C3=O)c2)cc1	UBC13 polyUb 106 (no result: DNA FID counter) | Casp3 UBC13 ctr inactive | UBC13 conf 55
NC1=NC[C@H](Cc2ccc(O)cc2)N1CCc1cc(C(F)(F)F)cc(C(F)(F)F)c1	UBC13 polyUb 52 (no result: DNA FID counter) | Casp3 UBC13 ctr inactive | UBC13 conf inactive
C/C=C(\C)C(=O)NCCN1C2=NC[C@@H](C)N2C[C@@H]1Cc1ccc(OC)cc1	none
O=C(Nc1ccc(F)cc1)N1[C@@H](CO)[C@@H]2c3ccccc3NC[C@@H]21	none (no result: PREPL inh, DNA FID counter, beta cell repl, UBC13 polyUb)
CCCN(C)C[C@@H]1Oc2ncc(C#CC3(O)CCCC3)cc2C(=O)N([C@H](C)CO)C[C@@H]1C	none (no result: PREPL inh, DNA FID counter, beta cell repl, UBC13 polyUb)
Cc1ccc(S(=O)(=O)N(C)C[C@@H]2Oc3c(NC(=O)c4ccncc4)cccc3C(=O)N([C@H](C)CO)C[C@@H]2C)cc1	none (no result: PREPL inh, DNA FID counter, beta cell repl, UBC13 polyUb)
CN(C)CCc1cc2c(c3c1ccc1ccccc13)OCO2	PREPL inh 68, DNA FID counter 43, RAD52 anneal inh 100, UBC13 polyUb inconclusive, RAD54 inh 95 | PREPL confirm 59 | DNA binder FP 37µM
C[C@H](CO)N1C[C@H](C)[C@@H](CN(C)Cc2ccc(C(=O)O)cc2)Oc2ccc(NS(=O)(=O)c3ccc(F)cc3)cc2CC1=O	none (no result: PREPL inh, DNA FID counter, beta cell repl, UBC13 polyUb, RAD54 inh)
C#CCOCCOCCOCCNc1nc(N2CCN(C(=O)[C@H](CCCCN)n3cc(CN)nn3)CC2)nc(N2CCN(C(=O)[C@H](CCCN=C(N)N)n3cc(C(N)[C@H](C)CC)nn3)CC2)n1 (stereo not given in full)	RAD52 anneal inh 77.3, UBC13 polyUb 92.2 (no result: DNA FID counter) | Casp3 UBC13 ctr inactive | UBC13 conf 102.8 | DNA binder FP inconclusive
COc1ccccc1-c1sc2cc3c(cc2c1-c1ccc(OCCN2CCCCC2)cc1)OCO3	UBC13 polyUb 77 (no result: DNA FID counter) | Casp3 UBC13 ctr inactive | UBC13 conf 69
C#CCOCCOCCOCCNc1nc(N2CCN(C(=O)[C@H](CCCCN)n3cc([C@@H](N)[C@H](C)CC)nn3)CC2)nc(N2CCN(C(=O)[C@H](CCCCN)n3cc([C@@H](N)CC(N)=O)nn3)CC2)n1	RAD52 anneal inh 53.8, UBC13 polyUb 99.0 (no result: DNA FID counter) | Casp3 UBC13 ctr inactive | UBC13 conf 106.7 | DNA binder FP inactive
Oc1ccc(C[C@H]2CNCCN2CC2CCCCC2)cc1	none (no result: DNA FID counter)
O=C(Nc1cccc(F)c1)c1cc(S(=O)(=O)NCCC2=CCCCC2)ccc1F	UBC13 polyUb 48 (no result: RAD52 anneal inh) | Casp3 UBC13 ctr inactive | UBC13 conf inactive
C[C@@H](NC(=O)[C@@H]1[C@@H](CO)[C@@H]2Cn3c(cccc3=O)[C@H]1N2C(=O)C1CCCC1)c1ccccc1	none (no result: PREPL inh, DNA FID counter, beta cell repl, UBC13 polyUb)
COc1ccc(C[C@H]2CN3C(=NC[C@H]3Cc3ccccc3)N2CCNC(=O)CCC2CCCCC2)cc1	UBC13 polyUb 66 | Casp3 UBC13 ctr inactive | UBC13 conf 62
CN1[C@@H]2c3ccc(C4=CCCCC4)c(=O)n3C[C@H]1[C@H](CO)[C@H]2C(=O)NCc1cc(F)cc(F)c1	none (no result: PREPL inh, DNA FID counter, beta cell repl, UBC13 polyUb)
CN(C)CCNC(=O)c1cc2c(s1)-c1ccc(Cl)cc1SC2	RAD52 anneal inh 81.2, UBC13 polyUb 61.8, RAD54 inh 56.7 (no result: PREPL inh) | Casp3 UBC13 ctr inactive | UBC13 conf 72.8 | DNA binding inactive | DNA binder FP inconclusive
COc1ccc(S(=O)(=O)Nc2ccc3c(c2)C(=O)N([C@@H](C)CO)C[C@H](C)[C@@H](CN(C)CC2CC2)O3)cc1	none (no result: PREPL inh, DNA FID counter, beta cell repl, UBC13 polyUb, RAD54 inh)
CCCCCc1cc(=O)oc2c(C(CCN(CC)CC)c3ccc(N(C)C)cc3)c(OC)cc(OC)c12 (stereo not given)	RAD52 anneal inh 59.7, UBC13 polyUb 79.9 (no result: DNA FID counter) | Casp3 UBC13 ctr inactive | UBC13 conf inactive | DNA binder FP inactive
Cc1[nH]c2ccc(C(=O)NCCCN3CCCCC3)cc2c1C	none
CC(C)NC(=S)N=Nc1c(O)[nH]c2ccc(C(C)C)cc12	UBC13 polyUb 65 | Casp3 UBC13 ctr inactive | UBC13 conf 74
Cc1ccc(F)cc1S(=O)(=O)N[C@H]1CCN(Cc2ccc(OC(C)C)cc2)C1	none (no result: PREPL inh, DNA FID counter, beta cell repl, UBC13 polyUb, RAD54 inh)
COc1ccc(NC(=O)c2ccc(-c3ccc(-c4noc(C)n4)cc3C)cc2)cc1N1CCN(C)CC1	PREPL inh 76, RAD52 anneal inh 101, UBC13 polyUb 78, RAD54 inh 54 (no result: DNA FID counter) | PREPL confirm 60 | Casp3 UBC13 ctr inactive | UBC13 conf inactive | DNA binding inactive | DNA binder FP inactive
COC(=O)c1c(NC(=O)c2ccc(C(=O)c3ccccc3)cc2)sc2c1CC(C)(C)NC2(C)C	none (no result: PREPL inh, DNA FID counter, beta cell repl, UBC13 polyUb)
CSc1ccc2c(c1)N(CCC1CCCCN1C)c1ccccc1S2 (stereo not given)	PREPL inh 48, RAD52 anneal inh 51, UBC13 polyUb 72 | PREPL confirm 51 | DNA binder FP inactive
O=C1c2c(O)ccc(O)c2C(=O)c2c(NCCNCCO)ccc(NCCNCCO)c21	PREPL inh 101, RAD52 anneal inh 102, RAD54 inh 122 (no result: DNA FID counter) | PREPL confirm 98 | DNA binder FP 1.5µM!
C[C@H]1CN([C@@H](C)CO)C(=O)c2cc(NS(=O)(=O)c3cn(C)cn3)ccc2O[C@@H]1CN(C)Cc1ccncc1	none (no result: PREPL inh, DNA FID counter, beta cell repl, UBC13 polyUb)
Cc1ccc(C(=O)N/C(=C\c2ccc(-c3cccc([N+](=O)[O-])c3)o2)C(=O)NCCCN(C)C)cc1	RAD52 anneal inh 66.9, UBC13 polyUb 48.4 | Casp3 UBC13 ctr inactive | UBC13 conf 63.0 | DNA binder FP inactive
C#CCOCCOCCOCCNc1nc(N2CCN(C(=O)[C@H](CO)n3cc([C@@H](N)C(C)C)nn3)CC2)nc(N2CCN(C(=O)[C@H](CCC(=O)O)n3cc([C@@H](N)CCCCN)nn3)CC2)n1	UBC13 polyUb 45 (no result: DNA FID counter) | Casp3 UBC13 ctr inactive | UBC13 conf 47
CCc1noc(C)c1C(=O)N1CCN(S(=O)(=O)c2cc(C)ccc2C)CC1	none
CCN1CCN(Cc2ccc(NC(=O)c3ccc(C)c(NC(=O)C(=O)c4c[nH]c5ccccc45)c3)cc2C(F)(F)F)CC1	RAD52 anneal inh 98.5!, UBC13 polyUb 53.1 | Casp3 UBC13 ctr inactive | UBC13 conf 95.9 | DNA binder FP inactive
COc1ccc(NC(=O)N[C@H]2CC[C@@H](CCNS(=O)(=O)c3ccccc3F)O[C@@H]2CO)cc1	none (no result: PREPL inh, DNA FID counter, beta cell repl, UBC13 polyUb)
CCn1c(=O)cc(SCC(=O)NCC2CCCO2)c2ccccc21 (stereo not given)	none (no result: RAD52 anneal inh)
COc1cc(/C=N/NC(=O)C(NC(=O)c2ccccc2)c2n[nH]c(=O)c3ccccc23)ccc1OCC(N)=O (stereo not given)	none

High-throughput results as filed in PubChem.
